An excerpt weighted towards active compounds, which were near 1.8% of everything screened.
SDO1 yeast rescue: compounds rescuing growth of sdo1-depleted yeast, bone marrow failure model. S. cerevisiae sdo1-depleted JHY4D growth rescue, OD600 30 h; hits give high values; pdr5 snq2 efflux-pump mutant strain. z-score at 10 µM. actives 0.21% (n = 140,000). AID 817;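 active means z-score above 3 at both the 24 hr and the 30 hr optical density reads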;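 further: z-score against mean and SD of all compound wells on the same plate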
Measles CPE: protection of cells from measles virus; Measles virus-infected cells, CPE protection, absorbance; protection (pct of control), % at 4 µM; actives 1.5% (n = 140,000); in the data active means protection mostly above about 24%, no sharp cut-off; inactive means mostly below about 26%
Phagocytosis inh: macrophage phagocytosis inhibition | J774A.1 macrophage IgG-bead phagocytosis, imaging | inhibition, % at 5 µM | actives 0.07% (n = 110,000);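 active means inhibition above the mean of the plate negative controls plus 5 SD, cut at about 13% in these data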;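 further: phagocytic index as fraction of beads internalized from green versus red external bead signal; plate controls were DMSO negative control for no effect and cytochalasin-D positive control for full effect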
SDO1 rescue DR: confirmation of growth rescue in SDO1-depleted yeast, bone marrow failure; AID 949; S. cerevisiae JHY4D (SDO1-depleted) growth rescue, OD600, 30 h; hits give high values; efflux-deficient strain, SNQ2 and PDR5 mutated; OD recovery (test concentration not listed); shares compounds with SDO1 yeast rescue; actives 44% (n = 440);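 active means yeast growth recovered at 30 hours, either rising with dose fitted slope above 0.001 or with average optical density gain above 0.07, some results past the limit were not filed as active; inactive means growth falling with dose or no effect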;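 further: gain in OD600 from 0 h to 30 h averaged across all seven doses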
An asterisk follows results filed as active; . = no result shown.

SMILES	SDO1 yeast rescue	Measles CPE	Phagocytosis inh	SDO1 rescue DR
CC(C)CN(CC(C)C)C(=O)Cc1coc2ccc3ccccc3c12	-1.3	5	1	.
C=CCn1c(SCC(=O)NC(=O)c2cccc([N+](=O)[O-])c2)nnc1-c1ccccc1	0.4	5	5	.
CCN(CC)S(=O)(=O)c1ccc(C2=NOC3(C2)N(C)c2ccccc2C3(C)C)cc1 (configuration not stated)	0.14	38*	0	.
COc1cc(OC)c(-c2c3cc(O)c(=O)cc-3oc3cc(O)c(O)cc23)cc1OC	3.8*	.	-9	-0.025
Cn1c(=O)c2c(nc(CN3CCOCC3)n2CCCc2ccccc2)n(C)c1=O	0.58	12	.	.
CCC(C)N(NC(C)=O)c1nc(Cl)nc(NC(C)C)n1 (configuration not stated)	0.37	9	-2	.
CCCc1[nH]nc2c1C(c1cc(OC)ccc1F)C(C#N)=C(N)O2 (configuration not stated)	-0.61	15	0	.
C(=N\Nc1nc(Nc2ccccc2)nc(N2CCOCC2)n1)/c1c[nH]c2ccccc12	-0.7	32	.	.
COc1ccc(C2=NOC(C(=O)Nc3cccnc3)C2)cc1 (configuration not stated)	3.5*	19	-1	0.038
COc1ccc2nc3ccccc3nc2c1NC(=O)c1ccc(Cl)cc1Cl	1.6	3	-11	0.096
Cc1cccnc1NC(=O)C12CCC(C)(C(=O)O1)C2(C)C (configuration not stated)	2.1	3	.	.
Cc1cccc(C)c1-n1c(SCC(=O)N2CC(=O)Nc3ccccc32)nc2ccccc2c1=O	0.38	24	-11	.
Cc1cc(C)n2nc3nc4c(cc3c2n1)CCCC4	-0.23	8	0	.
COc1ccc(OC)c(NC(=O)C2CC(C)=C(C)CC2C(=O)O)c1 (configuration not stated)	0.26	23	0	.
CC(C)C1(C(C)C)OC(=O)c2ccccc21	3*	7	-2	0.068
CC(C)CN(C(=O)CSc1nn(-c2ccc(Cl)cc2)c(=S)s1)C1CCS(=O)(=O)C1 (configuration not stated)	-0.18	4	0	.
O=C(CCCOc1ccccc1)N1CCN(c2ccccc2)CC1	8.8*	2	0	0.099*
NC(=O)N1c2ccccc2C=Cc2ccccc21	0.54	2	.	.
Cc1nc2ccccc2c(=O)n1/N=C/c1cccnc1	3.1*	8	-1	0.053
N#C/C(C(=O)N1CCOCC1)=C1/SC(Cc2ccccc2)C(=O)N1c1ccccc1 (configuration not stated)	0.35	2	-1	.
COc1ccc(-c2[nH]ncc2/C=C(/C#N)C(=O)NC2CCCCC2)cc1	-0.33	15	1	.
Cn1c(SCC#N)nnc1-c1cccnc1	1.7	3	-4	.
CCc1nc2ccc(C)cc2c(C(=O)NC2CCCCC2C)c1C (configuration not stated)	-0.05	3	.	.
COc1ccc(CCN2C(=O)c3cccc4cccc(c34)C2=O)cc1OC	1.2	8	-2	0.094*
CCn1c(NCc2cc(Br)ccc2NS(=O)(=O)c2ccc(C)cc2)nc2ccccc21	0.19	9	2	.
SMILES	SDO1 yeast rescue	Measles CPE	Phagocytosis inh	SDO1 rescue DR
CCCCCC(=O)Nc1sc(C)c(C)c1C#N	-0.52	10	1	.
Cc1ccc(C)c(-n2c(-c3csc(C)c3C)n[nH]c2=S)c1	-1.8	7	0	.
Cc1cc(OC(=O)c2ccc(S(=O)(=O)N(C)C)cc2)cc(=O)o1	0.28	5	1	.
CC(=O)N/C(=C\c1ccc(F)cc1)C(=O)OC(C)C	3.4*	3	-1	0.098*
CCOc1ccccc1C1C2C(=O)N(c3ccccc3)C(=O)C2ON1c1ccccc1 (configuration not stated)	0.72	47*	1	.
CC(C)NC(=O)C1CCCN(S(=O)(=O)c2cccs2)C1 (configuration not stated)	0.9	13	-1	.
CCc1cccc(C)c1NC(=O)CN(C)Cc1ccccc1F	-1.2	5	-5	.
O=C(CSc1ncnc2c1oc1ccccc12)Nc1ccccc1F	0.18	6	0	0.056
O=C(NCc1ccccc1)c1cccc(COc2ccccc2Cl)c1	-1.3	17	-2	.
Cc1ccc(C(=O)NC(C)c2ccc(F)cc2)cc1 (configuration not stated)	0.65	10	-5	.
COc1ccc2nc(SC(C(=O)c3ccccc3)c3ccccc3)nc(C)c2c1 (configuration not stated)	1.4	14	-13	0.066
Cc1nc(Cl)sc1C(=O)NC(C)c1ccc(Cl)cc1 (configuration not stated)	-0.58	17	-4	.

Bioassay records deposited in PubChem by several laboratories.
